Test results reported in the supplement of paper PMC11732987, “Enantioselective OTUD7B fragment discovery through chemoproteomics screening and high-throughput optimisation” (Communications Chemistry, 2025).

Legend:
Assay in all cases: log2 ratio of Biotin-Ahx-Ub-VS probe labelling (fragment/DMSO); higher = less target engagement (more negative = stronger competition), active = hit call of the paper (q ≤ 0.05, log2 ratio ≤ -1)
Details in all cases: compound concentration: 200 uM; treatment time: 3 h
USP34 = USP34 (UniProt Q70CQ2)
Chain of USP34 (Q70CQ2 whole entry, the tested form may be a part): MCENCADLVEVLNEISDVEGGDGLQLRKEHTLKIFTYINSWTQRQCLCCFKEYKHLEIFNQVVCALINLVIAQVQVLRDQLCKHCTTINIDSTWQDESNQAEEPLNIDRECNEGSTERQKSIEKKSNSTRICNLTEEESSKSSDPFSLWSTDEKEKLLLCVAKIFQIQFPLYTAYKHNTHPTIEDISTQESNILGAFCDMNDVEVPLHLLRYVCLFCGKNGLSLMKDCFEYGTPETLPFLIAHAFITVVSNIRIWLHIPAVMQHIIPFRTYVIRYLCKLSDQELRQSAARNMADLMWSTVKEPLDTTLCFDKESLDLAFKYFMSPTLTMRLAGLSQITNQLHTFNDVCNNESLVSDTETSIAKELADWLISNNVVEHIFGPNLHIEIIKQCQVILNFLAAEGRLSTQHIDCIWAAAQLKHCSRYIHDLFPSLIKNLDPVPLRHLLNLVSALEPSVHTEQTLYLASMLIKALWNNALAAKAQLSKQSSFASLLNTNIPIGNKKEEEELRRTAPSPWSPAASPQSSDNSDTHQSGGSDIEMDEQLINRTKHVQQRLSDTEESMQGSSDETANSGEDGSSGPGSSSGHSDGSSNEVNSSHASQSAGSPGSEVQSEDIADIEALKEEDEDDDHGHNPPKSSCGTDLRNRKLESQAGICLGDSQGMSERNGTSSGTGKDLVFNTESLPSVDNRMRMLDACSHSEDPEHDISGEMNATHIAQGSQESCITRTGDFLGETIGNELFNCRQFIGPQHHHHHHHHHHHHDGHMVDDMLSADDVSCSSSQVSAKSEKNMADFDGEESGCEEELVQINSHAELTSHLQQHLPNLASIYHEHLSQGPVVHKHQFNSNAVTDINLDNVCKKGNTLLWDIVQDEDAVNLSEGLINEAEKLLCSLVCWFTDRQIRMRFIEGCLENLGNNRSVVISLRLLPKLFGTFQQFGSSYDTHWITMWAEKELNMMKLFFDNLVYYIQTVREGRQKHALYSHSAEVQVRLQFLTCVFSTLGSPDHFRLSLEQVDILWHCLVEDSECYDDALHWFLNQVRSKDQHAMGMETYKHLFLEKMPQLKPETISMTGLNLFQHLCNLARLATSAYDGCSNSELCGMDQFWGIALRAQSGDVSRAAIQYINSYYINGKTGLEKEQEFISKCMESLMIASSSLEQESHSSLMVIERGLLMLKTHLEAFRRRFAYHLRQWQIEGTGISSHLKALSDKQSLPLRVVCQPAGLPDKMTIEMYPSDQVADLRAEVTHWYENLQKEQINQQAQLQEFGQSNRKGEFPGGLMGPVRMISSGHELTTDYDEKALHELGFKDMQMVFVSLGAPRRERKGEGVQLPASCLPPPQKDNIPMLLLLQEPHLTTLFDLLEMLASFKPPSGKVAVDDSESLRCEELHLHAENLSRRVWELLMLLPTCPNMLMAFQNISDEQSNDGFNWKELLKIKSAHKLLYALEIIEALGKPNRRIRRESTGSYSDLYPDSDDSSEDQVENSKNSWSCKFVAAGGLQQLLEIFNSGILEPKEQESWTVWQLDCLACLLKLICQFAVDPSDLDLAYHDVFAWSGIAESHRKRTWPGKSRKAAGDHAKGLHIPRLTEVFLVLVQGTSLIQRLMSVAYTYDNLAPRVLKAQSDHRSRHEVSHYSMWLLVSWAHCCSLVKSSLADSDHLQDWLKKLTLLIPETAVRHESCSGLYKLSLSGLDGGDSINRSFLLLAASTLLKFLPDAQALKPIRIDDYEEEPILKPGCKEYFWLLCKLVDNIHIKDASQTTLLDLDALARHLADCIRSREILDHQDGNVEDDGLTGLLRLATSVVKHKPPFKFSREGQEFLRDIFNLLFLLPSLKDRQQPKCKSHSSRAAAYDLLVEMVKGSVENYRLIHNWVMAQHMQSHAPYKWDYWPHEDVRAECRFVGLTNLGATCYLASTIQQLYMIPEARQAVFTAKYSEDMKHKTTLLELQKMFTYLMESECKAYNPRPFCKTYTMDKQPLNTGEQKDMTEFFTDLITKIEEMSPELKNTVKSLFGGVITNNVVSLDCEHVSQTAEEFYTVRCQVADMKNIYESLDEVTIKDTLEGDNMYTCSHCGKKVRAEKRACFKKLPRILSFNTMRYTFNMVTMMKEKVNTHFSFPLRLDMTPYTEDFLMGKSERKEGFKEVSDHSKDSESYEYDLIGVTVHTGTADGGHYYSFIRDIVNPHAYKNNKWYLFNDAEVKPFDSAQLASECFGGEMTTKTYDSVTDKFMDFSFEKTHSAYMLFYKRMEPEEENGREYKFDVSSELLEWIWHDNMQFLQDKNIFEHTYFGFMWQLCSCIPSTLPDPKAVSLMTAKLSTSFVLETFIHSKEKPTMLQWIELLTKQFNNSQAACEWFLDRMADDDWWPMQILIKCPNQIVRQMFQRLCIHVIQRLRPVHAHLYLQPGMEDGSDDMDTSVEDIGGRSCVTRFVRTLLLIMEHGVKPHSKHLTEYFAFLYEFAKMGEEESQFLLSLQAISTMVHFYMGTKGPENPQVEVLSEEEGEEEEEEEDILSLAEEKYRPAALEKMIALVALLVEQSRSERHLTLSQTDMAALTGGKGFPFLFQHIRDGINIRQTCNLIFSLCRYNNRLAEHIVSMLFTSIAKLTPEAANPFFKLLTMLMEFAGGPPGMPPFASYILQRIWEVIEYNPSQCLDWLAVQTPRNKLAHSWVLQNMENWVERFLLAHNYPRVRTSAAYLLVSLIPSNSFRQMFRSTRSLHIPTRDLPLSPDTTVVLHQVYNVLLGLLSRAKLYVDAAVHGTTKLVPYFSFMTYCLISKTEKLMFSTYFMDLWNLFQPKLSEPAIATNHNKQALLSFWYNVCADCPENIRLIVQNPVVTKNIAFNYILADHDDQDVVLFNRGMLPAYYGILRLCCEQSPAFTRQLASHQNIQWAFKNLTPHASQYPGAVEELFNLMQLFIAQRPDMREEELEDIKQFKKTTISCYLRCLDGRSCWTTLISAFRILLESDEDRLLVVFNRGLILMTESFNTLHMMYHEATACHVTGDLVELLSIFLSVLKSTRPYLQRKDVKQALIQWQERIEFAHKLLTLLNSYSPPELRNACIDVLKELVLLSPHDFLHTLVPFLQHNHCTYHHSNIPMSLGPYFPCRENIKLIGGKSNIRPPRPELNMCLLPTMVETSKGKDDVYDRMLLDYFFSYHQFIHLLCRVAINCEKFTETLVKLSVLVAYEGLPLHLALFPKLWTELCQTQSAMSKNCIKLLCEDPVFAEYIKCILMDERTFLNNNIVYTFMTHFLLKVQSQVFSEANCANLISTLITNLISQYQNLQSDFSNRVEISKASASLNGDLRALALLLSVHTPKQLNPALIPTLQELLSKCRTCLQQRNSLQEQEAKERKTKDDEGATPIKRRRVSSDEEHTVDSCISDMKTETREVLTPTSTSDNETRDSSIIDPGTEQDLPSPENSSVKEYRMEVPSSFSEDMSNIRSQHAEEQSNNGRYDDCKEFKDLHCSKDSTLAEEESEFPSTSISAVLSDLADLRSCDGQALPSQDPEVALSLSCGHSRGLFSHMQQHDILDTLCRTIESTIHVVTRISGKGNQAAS
In short: (§1)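 Each value is an average log2 ratio of fragment to vehicle, tested by unpaired t-test. The underlying Spectronaut label-free quantities were global-median-normalised, and only proteins with ≥2 unique peptides were included. Triplicate HEK293T lysate samples (495 µg) were exposed to fragment at 200 µM or vehicle for 3 h, then to Biotin-Ahx-Ub-VS at 0.5 µM final for 1 h, before NeutrAvidin enrichment of labelled DUBs, LysC and trypsin digestion, and diaPASEF LC-MS/MS.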

USP36 = biological target: T1, USP36 (UniProt Q9P275)
T1 sequence (whole entry): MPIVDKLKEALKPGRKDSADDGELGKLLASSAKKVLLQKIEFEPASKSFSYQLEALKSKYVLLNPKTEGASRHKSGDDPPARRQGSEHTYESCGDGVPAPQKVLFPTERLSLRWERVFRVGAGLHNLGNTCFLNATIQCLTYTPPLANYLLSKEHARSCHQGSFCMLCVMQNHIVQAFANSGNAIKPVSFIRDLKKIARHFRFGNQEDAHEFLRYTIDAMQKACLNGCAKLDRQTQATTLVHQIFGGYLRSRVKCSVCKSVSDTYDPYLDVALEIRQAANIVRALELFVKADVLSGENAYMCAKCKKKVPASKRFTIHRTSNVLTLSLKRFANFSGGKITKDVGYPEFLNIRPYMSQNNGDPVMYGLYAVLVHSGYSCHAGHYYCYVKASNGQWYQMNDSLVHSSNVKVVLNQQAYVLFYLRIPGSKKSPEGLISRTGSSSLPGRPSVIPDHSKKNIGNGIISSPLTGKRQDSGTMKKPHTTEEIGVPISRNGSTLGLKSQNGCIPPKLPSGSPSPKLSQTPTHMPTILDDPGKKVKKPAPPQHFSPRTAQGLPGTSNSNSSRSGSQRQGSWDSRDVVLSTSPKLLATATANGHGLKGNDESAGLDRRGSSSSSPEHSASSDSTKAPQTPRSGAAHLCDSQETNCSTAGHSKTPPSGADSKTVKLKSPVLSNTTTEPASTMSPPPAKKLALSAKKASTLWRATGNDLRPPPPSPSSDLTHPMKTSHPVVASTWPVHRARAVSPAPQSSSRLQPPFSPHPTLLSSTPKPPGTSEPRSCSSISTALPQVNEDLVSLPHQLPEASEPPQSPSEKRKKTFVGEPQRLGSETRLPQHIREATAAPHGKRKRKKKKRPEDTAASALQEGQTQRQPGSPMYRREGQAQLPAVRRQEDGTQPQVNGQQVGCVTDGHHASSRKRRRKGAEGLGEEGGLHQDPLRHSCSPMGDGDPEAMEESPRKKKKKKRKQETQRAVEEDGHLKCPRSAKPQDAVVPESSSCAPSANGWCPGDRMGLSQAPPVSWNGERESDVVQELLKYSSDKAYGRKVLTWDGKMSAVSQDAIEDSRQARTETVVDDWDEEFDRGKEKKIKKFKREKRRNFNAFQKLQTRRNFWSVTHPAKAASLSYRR
In short: as §1

USP38 = biological target: T2, USP38 (UniProt Q8NB14)
T2 sequence (whole entry): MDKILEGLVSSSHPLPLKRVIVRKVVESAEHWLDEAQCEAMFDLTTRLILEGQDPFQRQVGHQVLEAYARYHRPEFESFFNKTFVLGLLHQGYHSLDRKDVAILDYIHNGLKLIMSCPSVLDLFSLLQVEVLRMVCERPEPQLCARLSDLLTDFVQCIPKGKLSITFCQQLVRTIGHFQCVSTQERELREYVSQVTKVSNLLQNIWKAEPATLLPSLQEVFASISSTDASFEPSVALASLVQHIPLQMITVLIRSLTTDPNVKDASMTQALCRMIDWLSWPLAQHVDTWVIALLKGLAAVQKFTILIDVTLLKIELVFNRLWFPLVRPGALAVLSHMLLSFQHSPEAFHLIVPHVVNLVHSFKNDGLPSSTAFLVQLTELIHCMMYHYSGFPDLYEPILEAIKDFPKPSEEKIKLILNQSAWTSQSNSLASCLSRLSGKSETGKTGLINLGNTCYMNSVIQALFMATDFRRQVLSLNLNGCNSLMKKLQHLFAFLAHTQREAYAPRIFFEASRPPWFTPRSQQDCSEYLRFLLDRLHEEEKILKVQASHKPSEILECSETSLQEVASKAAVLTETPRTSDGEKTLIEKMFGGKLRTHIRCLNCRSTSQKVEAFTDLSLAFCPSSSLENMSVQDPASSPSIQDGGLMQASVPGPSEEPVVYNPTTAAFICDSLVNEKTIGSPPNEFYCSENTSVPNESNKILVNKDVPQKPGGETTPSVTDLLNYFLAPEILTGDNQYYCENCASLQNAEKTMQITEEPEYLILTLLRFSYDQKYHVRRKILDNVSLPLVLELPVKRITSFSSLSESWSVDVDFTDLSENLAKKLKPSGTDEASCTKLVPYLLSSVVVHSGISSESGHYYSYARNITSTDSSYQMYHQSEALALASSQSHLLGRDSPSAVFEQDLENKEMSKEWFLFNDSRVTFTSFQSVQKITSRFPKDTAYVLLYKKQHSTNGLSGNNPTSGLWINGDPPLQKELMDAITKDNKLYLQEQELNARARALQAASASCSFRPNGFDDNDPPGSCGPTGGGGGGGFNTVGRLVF
In short: as §1

USP39 = biological target: T3, USP39 (UniProt Q53GS9)
T3 sequence (whole entry): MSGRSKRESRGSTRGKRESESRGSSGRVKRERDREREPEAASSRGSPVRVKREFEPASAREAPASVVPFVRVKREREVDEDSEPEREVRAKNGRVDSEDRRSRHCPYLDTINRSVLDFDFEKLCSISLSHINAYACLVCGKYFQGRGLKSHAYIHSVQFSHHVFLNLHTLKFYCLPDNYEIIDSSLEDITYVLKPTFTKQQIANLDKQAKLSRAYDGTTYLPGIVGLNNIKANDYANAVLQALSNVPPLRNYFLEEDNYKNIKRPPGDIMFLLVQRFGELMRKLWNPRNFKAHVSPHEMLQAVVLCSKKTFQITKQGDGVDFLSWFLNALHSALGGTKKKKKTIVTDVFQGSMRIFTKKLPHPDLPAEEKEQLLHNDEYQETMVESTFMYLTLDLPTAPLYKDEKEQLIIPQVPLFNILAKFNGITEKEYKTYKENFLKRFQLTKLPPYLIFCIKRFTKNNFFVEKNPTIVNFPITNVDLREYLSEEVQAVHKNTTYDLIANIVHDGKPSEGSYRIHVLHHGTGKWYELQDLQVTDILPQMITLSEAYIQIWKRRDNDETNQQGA
In short: as §1

USP4 = biological target: T4, USP4 (UniProt Q13107)
T4 sequence (whole entry): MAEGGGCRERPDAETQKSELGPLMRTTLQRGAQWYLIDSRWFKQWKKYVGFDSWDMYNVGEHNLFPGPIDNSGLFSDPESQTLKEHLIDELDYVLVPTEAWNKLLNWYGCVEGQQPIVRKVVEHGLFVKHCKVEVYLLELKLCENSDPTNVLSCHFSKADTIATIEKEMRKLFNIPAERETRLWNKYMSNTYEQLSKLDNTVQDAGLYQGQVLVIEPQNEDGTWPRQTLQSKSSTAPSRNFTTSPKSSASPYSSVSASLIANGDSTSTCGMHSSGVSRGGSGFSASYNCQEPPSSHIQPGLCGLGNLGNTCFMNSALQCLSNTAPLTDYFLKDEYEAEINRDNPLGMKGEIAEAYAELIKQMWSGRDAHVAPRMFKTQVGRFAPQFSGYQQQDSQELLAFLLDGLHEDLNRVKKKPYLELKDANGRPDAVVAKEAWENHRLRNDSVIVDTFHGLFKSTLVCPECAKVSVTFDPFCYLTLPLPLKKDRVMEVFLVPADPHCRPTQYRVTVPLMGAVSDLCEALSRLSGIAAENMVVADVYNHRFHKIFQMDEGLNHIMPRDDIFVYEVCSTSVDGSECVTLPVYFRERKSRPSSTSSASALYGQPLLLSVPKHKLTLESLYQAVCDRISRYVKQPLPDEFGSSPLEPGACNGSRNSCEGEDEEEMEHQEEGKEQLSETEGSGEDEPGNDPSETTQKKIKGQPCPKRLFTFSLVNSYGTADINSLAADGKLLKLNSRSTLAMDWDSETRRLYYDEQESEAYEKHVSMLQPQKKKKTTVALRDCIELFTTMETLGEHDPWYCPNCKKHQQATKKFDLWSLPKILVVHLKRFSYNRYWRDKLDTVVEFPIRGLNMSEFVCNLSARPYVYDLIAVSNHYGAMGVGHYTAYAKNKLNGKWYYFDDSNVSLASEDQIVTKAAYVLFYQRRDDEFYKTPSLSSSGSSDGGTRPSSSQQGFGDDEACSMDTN
In short: as §1

Measured: log2 ratio of Biotin-Ahx-Ub-VS probe labelling

O=C(CCl)NCC1(c2ccccc2)CC1
inactive: USP34 -0.227 | USP36 -0.0695 | USP38 0.127 | USP39 -0.168 | USP4 -0.0752
